Screening results as filed in PubChem BioAssay.
hNpr1 antagonist: antagonists of human natriuretic peptide receptor Npr1. P16066. HEK293 hNpr1 GloSensor cGMP, ANP-stimulated luminescence. Potency, µM (highest dose often 46.3 µM), for inactives: at the top dose activity change, negative = inhibition, usual class: inhibitors. 76,000 tested, 1.6% active. AID 1347048; further: on the % scale 0 is the no-effect control and ±100 the full control effect; nearly all actives have a fitted effect of over 60% in size
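Compound pre-incubated 30 min at room temperature on GloSensor-loaded HEK293 cells stably carrying hNpr1 and the pGS-40F cGMP biosensor. Stimulation uses hNppA at 0.1 nM final; luminescence is taken at baseline and 20 min post-agonist.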
HEK cytotox: kills HEK 293 cells; HEK 293 viability, ATP luminescence (CellTiter-Glo), 48-72 h; 94,000 tested, 6.6% active; Potency, µM (top dose mostly 115 µM), for inactives: at the highest dose activity change, negative = cytotoxicity, usual class: inhibitors; AID 1345083; active means well fitted curve in the direction sought with a large enough effect; inconclusive means small, poorly fitted or top-dose-only effect, or another doubt; inactive means no such curve, though single readings can be large; an effect the other way counts as inactive or inconclusive; further: on the % scale 0 is the no-effect control and ±100 the full control effect; nearly all actives have a fitted effect of over 60% in size
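Luminescence from cellular ATP, measured with CellTiter-Glo, indicates HEK 293 viability. Cells plated at 250 cells/well are treated with compound for 48 or 72 hr at 37 degree Celsius before reagent addition.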
3T3 cytotox: cytotoxic compounds in NIH 3T3 cells. NIH 3T3 viability, CellTiter-Glo ATP luminescence, 48-72 h. AID 1345082. Potency, µM (titrated, usually from 96.7 µM), without a hit: at the top dose activity change, negative = cytotoxicity, usual class: inhibitors. 94,000 tested, 4.3% active; active means well fitted curve in the direction sought with a large enough effect; inconclusive means small, poorly fitted or top-dose-only effect, or another doubt; inactive means no such curve, though single readings can be large; an effect the other way counts as inactive or inconclusive; further: on the % scale 0 is the no-effect control and ±100 the full control effect; nearly all actives have a fitted effect of over 55% in size
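Viability of NIH 3T3 cells after 48 or 72 hr compound treatment at 37 °C was assessed by CellTiter-Glo, with luminescence imaged following a 10 min room-temperature step.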
FLuc inh: blocks purified firefly luciferase enzyme activity | P08659 | purified P. pyralis luciferase, luminescence, biochemical | Potency, µM (series often up to 115 µM), usual class: inhibitors | 76,000 tested, 2.5% active | AID 1347043; active means well fitted curve in the direction sought with a large enough effect; inconclusive means small, poorly fitted or top-dose-only effect, or another doubt; inactive means no such curve, though single readings can be large; an effect the other way counts as inactive or inconclusive; further: on the % scale 0 is the no-effect control and ±100 the full control effect; nearly all actives have a fitted effect of over 65% in size
Target sequence (P08659 whole entry, looked up): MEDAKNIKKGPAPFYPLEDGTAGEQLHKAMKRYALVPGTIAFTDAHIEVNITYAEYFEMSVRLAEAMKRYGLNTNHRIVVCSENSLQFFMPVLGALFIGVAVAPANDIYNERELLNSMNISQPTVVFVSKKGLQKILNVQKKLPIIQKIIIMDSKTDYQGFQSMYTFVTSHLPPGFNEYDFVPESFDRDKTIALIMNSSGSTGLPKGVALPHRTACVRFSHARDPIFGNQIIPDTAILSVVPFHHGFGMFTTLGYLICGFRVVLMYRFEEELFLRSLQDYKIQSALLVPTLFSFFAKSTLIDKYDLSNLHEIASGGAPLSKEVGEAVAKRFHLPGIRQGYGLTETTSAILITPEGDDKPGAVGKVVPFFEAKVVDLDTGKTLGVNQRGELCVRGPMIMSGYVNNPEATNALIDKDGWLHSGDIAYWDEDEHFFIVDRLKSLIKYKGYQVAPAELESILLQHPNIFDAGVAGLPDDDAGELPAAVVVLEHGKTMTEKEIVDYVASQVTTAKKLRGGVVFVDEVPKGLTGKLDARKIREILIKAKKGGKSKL
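FLuc 10nM, D-luciferin 10uM, ATP 10uM, Mg acetate 10mM, Tris acetate pH 7.5, Tween/BSA; cpd qHTS; enzyme added last; CCD luminescence.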
NPR1 antag cnf: hNpr1 antagonism, confirmation assay. shares compounds with hNpr1 antagonist. HEK293 hNpr1 cGMP GloSensor luminescence, ANP-stimulated. Potency, µM (doses to about 57.6 µM), without a hit: at the highest dose activity change, negative = inhibition, hits mostly inhibitors. 1,400 tested, 76% active. AID 1347044; further: nearly all actives have a fitted effect of over 70% in size
Npr2 selectivity: hNpr2 antagonism, selectivity versus Npr1 | shares compounds with hNpr1 antagonist | HEK293 hNpr2 GloSensor cGMP luminescence, CNP-stimulated | Potency, µM (titrated, usually from 57.6 µM), for the others: top-dose activity change, negative = inhibition, usual class: inhibitors | 1,400 tested, 67% active; further: nearly all actives have a fitted effect of over 70% in size
FLuc inh counter: counter-screen for Npr1 antagonists: firefly luciferase inhibitors | AID 1347047 | Potency, µM (top dose mostly 57.6 µM), for the others: at the highest dose activity change, negative = inhibition, usual class: inhibitors | 1,400 tested, 0.7% active | shares compounds with hNpr1 antagonist | purified FLuc enzyme, luminescence, Km substrate; active means well fitted curve in the direction sought with a large enough effect; inconclusive means small, poorly fitted or top-dose-only effect, or another doubt; inactive means no such curve, though single readings can be large; an effect the other way counts as inactive or inconclusive; further: 0% is about no effect
GloSensor cGMP: control cell line activity, Npr1 antagonist counter-screen | shares compounds with hNpr1 antagonist | HEK293 GloSensor cGMP, SNP-stimulated, luminescence | Potency, µM (highest dose often 57.6 µM), for the others: at the top dose activity change, negative = inhibition, actives largely listed as inhibitors | 1,400 tested, 69% active; further: on the % scale 0 is the no-effect control and ±100 the full control effect; nearly all actives have a fitted effect of over 70% in size
Numbers without * were called inactive; i = inactive; ? = inconclusive; . = not tested or not shown; ! = not confirmed by another sample; [ ] = dose if it differs, or a comment. Hits are enriched below; roughly 11% of the tested compounds scored in any of these assays. Unless noted, the call rests on the fitted dose curve. Potency means the concentration at half of the fitted maximal effect.

SMILES	hNpr1 antagonist	HEK cytotox	3T3 cytotox	FLuc inh	NPR1 antag cnf	Npr2 selectivity	FLuc inh counter	GloSensor cGMP
Cc1ccc(S(=O)(=O)N2CCC(n3cnnc3-c3ccccc3)CC2)c(C)c1	-29%	?	?	i	?	?	6%	-21%
CC(C)C[C@@H]1N[C@H](C(=O)NCc2ccccc2)Cc2cn(Cc3ccncc3)c3cccc1c23	-5%	?	?	i	.	.	.	.
Nc1nc(C2CC(O)C2)cc(N2CCC(Cc3ccc(F)cc3)CC2)n1 (centres undefined)	11µM*	?	16µM*	i	19µM*	19µM*	1%	12µM*
COc1ccccc1C(=O)N1CCN(C(=O)c2nnn3c2COC(c2ccc(C)cc2)C3)CC1 (centres undefined)	?	?	?	i	?	-28%	1%	?
CC1=C[C@@H](CNC(=O)CCC(=O)O)[C@H](C(C)C)C[C@H]1CC(=O)N(C)Cc1ccccc1	0%[70.6 µM]	-7%[172 µM]	-14%[174 µM]	i	.	.	.	.
Cc1noc(C)c1CN1CC[C@@H]2OCC(=O)N(Cc3c[nH]c4ccccc34)[C@H]2CC1	-10%[70.6 µM]	?	-26%[138 µM]	i	.	.	.	.
CCc1ccc(C(=O)N2CCC(Cc3nc(C(C)C)no3)CC2)cc1	16µM*	?	?	i	27µM*	?	2%	24µM*
Cc1cc(C)n(CC(=O)N[C@@H]2CN(Cc3ccccc3)C[C@H]2CN(C)C)c(=O)n1	11µM*	3%	i	i	-16%	-12%	0%	14%
O=c1[nH]c(C2CCN(Cc3cccc(-c4cccs4)c3)CC2)nc2ccc(F)cc12	?	22µM*!	28µM*	i	-27%	?	1%	?
O=C(c1ccc2[nH]ccc2c1)N1CCC2(CC1)N=C(c1ccc(Br)cc1)NO2	11µM*	?	?	i	24µM*	14µM*	-10%	11µM*
COc1ccc2nc3n(c2c1)[C@@H](CNCc1ccc2c(c1)OCO2)COC3	32µM*	?	?	i	40µM*	40µM*	-9%[86.2 µM]	40µM*
COc1ccccc1CN(C)C(=O)CC1C(=O)NCCN1CC1CCCCC1 (centres undefined)	2%	?	2%	i	.	.	.	.
CN(C)C(=O)N1CCC(C(=O)N2CCC(N3Cc4ccccc4C3=O)CC2)CC1	.	-17%	?	.	.	.	.	.
Cc1nn2c(c1-c1ccccc1OCc1ccccc1)N(C(=O)Cc1ccccn1)CCC2	?	?	?	i	20µM*	13µM*	1%[86.2 µM]	-20%[86.2 µM]
O=[S+]([O-])(c1ccccc1)N1CC2(COCCN(Cc3ccc4c(c3)CCO4)C2)C1	-25%[70.6 µM]	?	-30%[138 µM]	i	.	.	.	.
CCc1cnc(C)nc1N1CCOC(c2ccc(Cl)cc2)C1 (centres undefined)	10µM*	11µM*	?	i	14µM*	15µM*	0%	12µM*
O=C(Nc1ccc(Cl)cc1)c1nc2c(o1)CCN(Cc1cccc(F)c1F)CC2	3.5µM*	32µM*	?	i	6.3µM*	9.9µM*	-6%[86.2 µM]	7µM*
CC1(C)[C@H](Cc2cc(CN3CCN(c4ccccc4)CC3)on2)C[C@@H]1NC(=O)NCc1ccccc1	11µM*	25µM*	?	i	22µM*	?	7%	17µM*
COc1ccc(Cc2ncc3c(n2)CN(C(=O)c2ccc(F)c(C)c2)C3)cc1	-8%	?	?	i	.	.	.	.
CN(C)c1cccc(-c2cnc3[nH]cc(CC(=O)NCc4cccnc4)c3c2)c1	-10%[70.6 µM]	?	?	?	.	.	.	.
O=C(NCCNC(=O)C1CCCC1)c1cccc(-c2ccc(C(F)(F)F)cc2)c1	.	?	-39%	.	.	.	.	.
O=C(c1ccccc1Cl)N1CCCC2(CNc3ncccc3[S+](=O)([O-])N2)C1 (centres undefined)	.	-7%	-1%	.	.	.	.	.
CCOCCCNC(=O)CNC(=O)c1ccc(-c2cnc3ccccc3c2)cc1	.	-3%	-34%	.	.	.	.	.
Cc1nc(-c2ccc(OC3CCN(C(=O)c4cc(C)n(C)n4)C3)cc2)no1 (centres undefined)	?	?	?	i	?	?	1%	?
Cc1oc2c(c1C(=O)N(C)C)CN(C(=O)CCc1ccccc1)CC2	-1%	-5%	-12%	i	.	.	.	.
SMILES	hNpr1 antagonist	HEK cytotox	3T3 cytotox	FLuc inh	NPR1 antag cnf	Npr2 selectivity	FLuc inh counter	GloSensor cGMP
c1ccc(-n2cc(CN3CCC(Oc4ccncc4)CC3)nn2)cc1	?	?	?	i	?	?	1%	?
O=C(c1ccccc1)N1CCc2sc(C(=O)N3CCN(c4ccc(F)cc4)CC3)cc2C1	7.1µM*	?	?	i	9.7µM*	11µM*	1%	6.9µM*
C[S+](=O)([O-])c1ccc(-c2cc3c(cn2)CN(CCc2ccccc2)CCN3)cc1	-10%[70.6 µM]	?	?	?	.	.	.	.
COCCN1C(=O)c2ccccc2C(C(=O)Nc2cc(C)ccc2OC)C12CCCCC2 (centres undefined)	?	?	-16%	i	22µM*	12µM*	-3%	8%
CO[C@H]1CN(C2CCN(C(=O)c3cccs3)CC2)[C@H]1c1cccnc1	.	-21%	-22%	.	.	.	.	.
COc1cccc(CC(=O)N2CCCn3nc(C)c(-c4ccccc4-c4ccccc4)c32)c1	?	?	79µM*	i	?	31µM*	2%[86.2 µM]	-25%[86.2 µM]
CNc1nccc(N2CCC(CC(=O)NCCCN3CCC(C)CC3)CC2)n1	-3%	?	?	i	.	.	.	.
Fc1ccc(CN2CCOC[C@H]2c2ncc(-c3ccc(F)cc3F)[nH]2)cc1	?	79µM*	?	i	?	?	-23%[86.2 µM]	?
Clc1ccc2nc(N3CCC(NCCc4cccnc4)CC3)sc2c1	13µM*	14µM*	18µM*	i	24µM*	24µM*	-28%	22µM*
Cc1cccc(-n2ncc3c2CCCC3NC(=O)CCC(F)(F)F)c1C (centres undefined)	?	?	-27%	i	24µM*	?	2%	24µM*
